High-throughput results: PubChem, The Scripps Research Institute Molecular Screening Center
Shown are actives, neighbours in structure and some others; about 3.5% of the full set was active somewhere.
GPR151 ag: activates the human receptor GPR151. activation, % at 11.2 µM. 1% of 650,000 active. AID 1508602. PathHunter beta-arrestin GPR151 cells, luminescence. Q8TDV0; in the data active = activation above about 4.9%
FBW7 act: activators of human E3 ligase FBW7 | 0.13% of 650,000 active | Q969H0 | AlphaScreen FBW7–phospho-cyclin E peptide binding, activator screen | normalized activity (activation), % at 26.1 µM; in the data active = normalized activity above about 1.9%;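 also: purified mutant Fbw7 with reduced substrate affinity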
MITF primary: human MITF inhibition, primary screen. O75030. AlphaScreen MITF homodimerization, bead proximity signal. inhibition, % at 2.6 µM. 0.91% of 650,000 active. AID 1259374; in the data active = inhibition above about 50%
Target sequence (O75030 whole entry, looked up): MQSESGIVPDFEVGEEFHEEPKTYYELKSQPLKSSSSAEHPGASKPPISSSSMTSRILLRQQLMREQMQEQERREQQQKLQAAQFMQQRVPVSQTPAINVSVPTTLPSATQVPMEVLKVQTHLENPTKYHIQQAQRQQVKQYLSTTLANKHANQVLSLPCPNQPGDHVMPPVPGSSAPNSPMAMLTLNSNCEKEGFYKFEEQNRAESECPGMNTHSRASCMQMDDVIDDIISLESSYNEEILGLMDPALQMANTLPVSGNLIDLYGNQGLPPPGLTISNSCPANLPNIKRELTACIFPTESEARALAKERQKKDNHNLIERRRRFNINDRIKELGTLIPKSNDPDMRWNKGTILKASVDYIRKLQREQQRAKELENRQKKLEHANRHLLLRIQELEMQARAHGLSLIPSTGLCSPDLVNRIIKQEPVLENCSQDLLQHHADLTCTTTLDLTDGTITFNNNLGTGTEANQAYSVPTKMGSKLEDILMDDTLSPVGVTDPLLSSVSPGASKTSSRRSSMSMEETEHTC
TEAD-YAP inh: TEAD-YAP interaction inhibition | 1.4% of 640,000 active | HEK-TIYL cells, TEAD-Gal4/YAP UAS-luciferase luminescence | inhibition, % at 9.12 µM; in the data active = inhibition above about 32%
MITF confirm: confirmation of human MITF inhibitors | inhibition, % at 2.6 µM | AlphaScreen MITF homodimerization, biotin/His-MITF beads | 16% of 4,700 active | AID 1259372 | shares compounds with MITF primary;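 active = inhibition above a cutoff derived from the DMSO control wells, cut at about 28% in these data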;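 also: inhibitors lower the bead chemiluminescence by keeping MITF from dimerizing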
AS interf DR: AlphaScreen optical interference, dose response counter-screen. shares compounds with MITF primary. AlphaScreen optical interference counterscreen, cell-free. IC50, µM. 6% of 480 active; call rule not given here
AlphaScreen intf2: optically interferes with AlphaScreen signal | inhibition, % at 2.6 µM | shares compounds with MITF primary | 7.6% of 4,700 active | AID 1259376 | LysRS AlphaScreen counterscreen, signal interference, triplicate;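 active = inhibition above a cutoff derived from the DMSO control wells, cut at about 30% in these data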
Large screens that a line does not name were inactive (follow-up assays come after a bar, where shown).

O=[N+]([O-])c1ccc(C2Nc3ccc(Br)cc3C(c3ccccc3)O2)cc1 (stereo not given)	MITF primary 57.4 | MITF confirm inactive | AlphaScreen intf2 inactive
CC1=NNC(=O)C1CCC(=O)N/N=C(\C)c1ccc([N+](=O)[O-])cc1 (stereo not given)	none
CCCCC(=O)NC(c1ccc2c(c1)OCO2)c1cc(Cl)c2cccnc2c1O (stereo not given)	none
CSc1nc(NN)c2c3c(sc2n1)CN(C)CC3	MITF primary 73.8 | MITF confirm inactive | AlphaScreen intf2 inactive
COc1ccc(S(=O)(=O)N2CCN(Cc3ccncc3)CC2)cc1	MITF primary 69 | MITF confirm inactive | AlphaScreen intf2 inactive
CC(=C/c1ccccc1)/C=N/NC(=O)c1ccccn1	none
Cc1ccc(C(=O)N/C(=C\c2ccco2)C(=O)NCCN2CCCCC2)cc1C	MITF primary 58 | MITF confirm inactive | AlphaScreen intf2 inactive
O=C(CSc1nnc(-c2ccccc2)o1)Nc1ccccc1I	none
C=C(C)CSc1nnc2n(-c3ccccc3C)c(=O)c3c4c(sc3n12)CCCC4	MITF primary 70 | MITF confirm inactive | AlphaScreen intf2 inactive
COc1ccc(CNC(=O)CCS(=O)(=O)c2ccc3c(c2)n(C)c(=O)c(=O)n3C)cc1	none
CN=c1scc(C)n1/N=C/c1ccc2c(c1)OCO2	none
Cc1ccc(C(=O)N2CCN(c3cccc(C(F)(F)F)c3)CC2)o1	none
C=CCc1cc(Cl)ccc1OCCCN1CCOCC1	MITF primary 71 | MITF confirm inactive | AlphaScreen intf2 inactive
Cc1cn2c3c(=O)n(C)c(=O)n(C)c3nc2n1Cc1cccc(Cl)c1	none
N#CC1=C(N)Oc2n[nH]c(-c3ccncc3)c2C1c1ccc(F)c(F)c1 (stereo not given)	none
COc1cc2c(cc1OC)CN(CC(O)c1ccccc1)CC2 (stereo not given)	MITF primary 50.6 | MITF confirm inactive | AlphaScreen intf2 inactive
CCN1CCN(CCOCCOc2ccccc2-c2ccccc2)CC1	MITF primary 64 | MITF confirm inactive | AlphaScreen intf2 inactive
CN1CCCN(Cc2cccc3ccccc23)CC1	MITF primary 52 | MITF confirm inactive | AlphaScreen intf2 inactive
CCN(CC)CC(O)CN1CCN(C(=O)c2ccccc2)CC1 (stereo not given)	MITF primary 52 | MITF confirm inactive | AlphaScreen intf2 inactive
c1ccc(OCCN2CCOCC2)cc1	MITF primary 54 | MITF confirm inactive | AlphaScreen intf2 inactive
CN(C)CC(C)(C)CNCC(O)COCc1ccc2c(c1)OCO2 (stereo not given)	MITF primary 57 | MITF confirm inactive | AlphaScreen intf2 inactive
C[C@@H](O)[C@@H]1NC(=O)[C@H]2CN(C(=O)OCc3ccccc3)CCN2C1=O	none
COC(=O)CSc1nc2ccccc2n1CC(=O)NC1CCCC1	none
Cc1ccc(C(=O)N/N=C2\CC(=O)CC(C)(C)C2)c(C)c1	none
COc1ccc(C(=O)Nc2cc(-c3nc4cc(C)ccc4o3)ccc2Cl)cc1Br	MITF primary 58.8 | MITF confirm inactive | AlphaScreen intf2 inactive
C[C@@H](OCc1ccccc1)[C@@H]1NC(=O)[C@H]2CN(C(=O)NCc3ccccc3)CCN2C1=O	MITF primary 76.0 | MITF confirm 71.2 | AS interf DR inactive | AlphaScreen intf2 inactive
CNC(=O)C1CCC(CNS(=O)(=O)c2ccccc2)CC1 (stereo not given)	none
CN(C)c1ccc(NC(=S)Nc2ccccn2)cc1	MITF primary 71.2 | MITF confirm inactive | AlphaScreen intf2 inactive
CCc1nnc2sc(-c3ccc(NC(=O)C(C)(C)C)cc3)nn12	MITF primary 54 | MITF confirm inactive | AlphaScreen intf2 inactive
COc1cccc(CN2CCN(C3CCCC3)CC2)c1	MITF primary 65 | MITF confirm inactive | AlphaScreen intf2 inactive
CCC(C)c1ccccc1OCCN1CCOCC1 (stereo not given)	MITF primary 84 | MITF confirm inactive | AlphaScreen intf2 inactive
O=S(=O)(c1ccc2ccccc2c1)N1CCN(Cc2ccccc2F)CC1	MITF primary 54 | MITF confirm inactive | AlphaScreen intf2 inactive
CC(C(=O)Nc1ccccc1-c1ccccc1)N1CCCC1 (stereo not given)	MITF primary 75 | MITF confirm inactive | AlphaScreen intf2 inactive
COc1ccc(CC2(CCC(=O)NCc3cccc4[nH]ccc34)CCC(=O)N2)cc1 (stereo not given)	none
O=C1CC(Sc2nc(-c3ccccc3)cc(C(F)(F)F)n2)C2COC1O2 (stereo not given)	none
COc1cccc(CN2CCN(Cc3cc(OC)cc(OC)c3)CC2)c1	MITF primary 80 | MITF confirm inactive | AlphaScreen intf2 inactive
